ClpP mod: qHTS Assay for Activators of ClpP; AID 651965, 2013; Potency, µM (top dose mostly 57.5 µM); purified B. subtilis ClpP, FRET peptide cleavage, 20 min; ATP-dependent Clp protease proteolytic subunit (Bacillus subtilis (strain 168)), P80244; 1.9% of 340,000 active; active = well fitted falling curve with a large enough effect; inconclusive = small, poorly fitted or top-dose-only effect; inactive = no such curve, though single readings can be large or run the other way; note: the source files actives as falling curves though it sought activators and does not explain the sign; nearly all actives have a fitted effect of over 65% in size
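Purified B. subtilis ClpP, 10 microg/mL final in Tris/HCl pH8 with KCl, BSA, glycerol and Tween-20, cleaved an Abz/nitrotyrosine-quenched decapeptide. Fluorescence (ex 320, em 430) was read at 0 and 20 min at room temperature. Delta was normalized to 5.8 microM ADEP and DMSO/no-enzyme controls.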
a7 integrin act: activates integrin-mediated alleviation for muscular dystrophy; alpha7betagal myoblasts, beta-gal FDG fluorescence, 48 h; Potency, µM (top dose mostly 38.3 µM), most hits filed as activators; 0.064% of 350,000 active; AID 624291; note: nearly all actives have a fitted effect of over 60% in size
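Alpha7betagal+/- myoblasts (passage 13) were plated 16-24 hr, then exposed to compounds (1:260 dilution of DMSO stock) for 48 hours at 37C. After MPER lysis, β-galactosidase reporter activity was read as FDG fluorescence (ex 480/em 540) after 30 minutes.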
PKM2 activator: increases activity of human pyruvate kinase M2 | 0.34% of 260,000 active | P14618 | purified PKM2, Kinase-Glo ATP luminescence, activation; response scale: 0% is enzyme alone, no compound | Potency, µM (highest dose often 57.5 µM), most hits filed as activators; note: nearly all actives have a fitted effect of over 55% in size
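hPK-M2, >95% pure; 0.1 mM ADP / 0.5 mM PEP final; imidazole pH7.2 buffer w/ 7 mM MgCl2, 50 mM KCl; 1 h RT; Kinase-Glo lum. Intermediate enzyme activity for dual inhibitor/activator qHTS.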
Pin1 inh: human Pin1 inhibition; Q13526; Pin1 FP peptide displacement, HiFluor488, 10 min; Potency, µM (series often up to 115 µM), most hits filed as inhibitors; 0.009% of 390,000 active; AID 504891; active = well fitted inhibition curve with a large enough effect in the polarisation, with a control signal flat, not every such curve was filed as active; inconclusive = small, poorly fitted or top-dose-only effect, or effect the other way, or a change in a side signal; inactive = no such curve, though single readings can be large or run the other way; the % refers to the polarisation
Target sequence (Q13526 whole entry, looked up): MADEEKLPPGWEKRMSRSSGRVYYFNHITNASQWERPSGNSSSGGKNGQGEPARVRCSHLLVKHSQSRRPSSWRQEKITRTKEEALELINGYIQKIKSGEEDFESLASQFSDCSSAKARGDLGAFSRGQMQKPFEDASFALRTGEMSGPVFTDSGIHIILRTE
USP2a inh: inhibitors of human ubiquitin-specific protease USP2a; Potency, µM (series often up to 38.3 µM), usual class: inhibitors; O75604; USP2 core, Ub-CHOP2 coupled fluorogenic reporter, 485/531; 0.01% of 330,000 active
Target sequence (O75604 whole entry, looked up): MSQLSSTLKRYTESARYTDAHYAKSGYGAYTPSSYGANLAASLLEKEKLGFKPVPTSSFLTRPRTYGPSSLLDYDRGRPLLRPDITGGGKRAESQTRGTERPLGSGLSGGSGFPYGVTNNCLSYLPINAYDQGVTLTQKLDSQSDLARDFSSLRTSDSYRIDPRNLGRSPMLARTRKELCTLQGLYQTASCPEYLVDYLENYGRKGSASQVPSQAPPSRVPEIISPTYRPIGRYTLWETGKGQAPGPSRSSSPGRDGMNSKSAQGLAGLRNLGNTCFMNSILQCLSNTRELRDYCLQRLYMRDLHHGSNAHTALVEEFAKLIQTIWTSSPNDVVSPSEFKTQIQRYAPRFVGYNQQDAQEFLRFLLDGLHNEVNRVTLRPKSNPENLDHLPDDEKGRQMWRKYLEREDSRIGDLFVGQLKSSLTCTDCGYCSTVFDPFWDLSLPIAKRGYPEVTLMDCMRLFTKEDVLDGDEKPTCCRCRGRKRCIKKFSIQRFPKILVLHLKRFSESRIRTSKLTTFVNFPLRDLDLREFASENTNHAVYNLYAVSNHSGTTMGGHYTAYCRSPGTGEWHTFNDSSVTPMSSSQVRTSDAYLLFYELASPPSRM
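USP2 core (10nM final) preincubated 30min RT with compound in 20mM Tris-HCl pH 8.0, 2mM CaCl2, 2mM beta-mercaptoethanol, 0.05% CHAPS; 25nM Ub-CHOP2 plus 25nM reporter substrate added, fluorescence (Ex485/Em531) read after 60min.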
IL2 activator: IL-2 activation | activation, % (series mostly up to about 46 µM) | AID 652025 | 0.065% of 360,000 active | IL-2 activation reporter assay, cell-based qHTS; stimulated with anti-CD3/CD4/CD28 beads; in transgenic mouse T cells; in the data active = activation above about 50%; inconclusive = mostly about 30% to 49%
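Using fluorescent plate cytometry, EGFP and DsRed are detected in transgenic mouse T cells stimulated 18 h at 37 degrees C with antibody-coated beads after 60 min compound pretreatment.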
Each line names hits and unclear results; the compound was inactive in the other large screens. Only some compounds are listed: those with a hit (about 1.9% of all), similar ones and a draw of the others. Unless noted, calls come from the whole dose curve; as a rule, active = well fitted curve in the direction sought with a large enough effect; inconclusive = small, poorly fitted or top-dose-only effect, or another doubt; inactive = no such curve, though single readings can be large; an effect the other way counts as inactive or inconclusive.

COC(=O)C(NS(=O)(=O)CCl)C(C)C (stereo unspecified)	none (no result: ClpP mod, a7 integrin act, PKM2 activator, USP2a inh, IL2 activator)
Cc1cc2n(n1)C(c1cccs1)Nc1ccccc1-2 (stereo unspecified)	ClpP mod 20µM
CCOC(=O)N1CCN(CC(O)COc2ccc(CC)cc2)CC1 (stereo unspecified)	a7 integrin act inconclusive (no result: PKM2 activator)
COc1cc2nc(N3CCCN(C)CC3)nc(NC3CCNCC3)c2cc1OC	none (no result: a7 integrin act, PKM2 activator, Pin1 inh, USP2a inh, IL2 activator)
COc1cc(N(C)C)c(OC)cc1C=C1C=CC=C1	none (no result: a7 integrin act, PKM2 activator, Pin1 inh, USP2a inh, IL2 activator)
CCCCN(CCCC)c1ccc(/C=C2\C=Cc3ccccc32)cc1	none (no result: a7 integrin act, PKM2 activator, Pin1 inh, USP2a inh, IL2 activator)
COc1ccc(OCc2nn3c(Cn4cnc5ccccc54)nnc3s2)cc1	PKM2 activator 25µM, Pin1 inh inconclusive
Cn1c(CNC(=O)c2ccccc2F)nnc1SCC(=O)N1CCN(c2ccccc2)CC1	none (no result: ClpP mod)
OCCC1CN(CCCc2ccccc2)CCN1Cc1ccc(F)cc1 (stereo unspecified)	ClpP mod 32µM
CCOC(=O)N1CCN(c2nc3ccccc3nc2C(C#N)C(=O)NCCc2ccccc2)CC1 (stereo unspecified)	ClpP mod 14µM, Pin1 inh inconclusive
Cc1ccc(S(=O)(=O)Nc2ccc(Nc3nccn4c(-c5cccc(OC(F)(F)F)c5)cnc34)cc2)cc1	ClpP mod 32µM (no result: a7 integrin act, PKM2 activator, Pin1 inh, USP2a inh)
CC(=O)c1cc(C#N)c(NCc2ccccc2)nc1C	none (no result: ClpP mod)
O=C(Oc1ccc(OC(=O)c2ccco2)c(S(=O)(=O)c2ccc(Br)cc2)c1)c1ccco1	PKM2 activator 4.5µM
Cc1c(C(O)(c2ccccc2)c2ccccc2)[n+]2ccccc2n1C	none (no result: ClpP mod, a7 integrin act, PKM2 activator, USP2a inh, IL2 activator)
COCCNc1nnc(SC(C)C(=O)Nc2ccc(-c3nc4ccc(C)cc4s3)cc2)s1 (stereo unspecified)	ClpP mod 18µM
CC(=O)CCc1oc2ccc(C)cc2c1-c1ccc(C)o1	PKM2 activator inconclusive
C[n+]1ccc(C(c2c[nH]c3ccccc23)c2cc[n+](C)c3ccccc23)c2ccccc21	none (no result: a7 integrin act, PKM2 activator, Pin1 inh, USP2a inh, IL2 activator)
O=C(CNS(=O)(=O)c1cccc(Cl)c1)Nc1ccc(-c2nc3ccccc3s2)cc1	none
COc1ccc(N2CCN(S(=O)(=O)CCNC(=O)COc3ccccc3)CC2)cc1	ClpP mod 18µM (no result: PKM2 activator)
COc1ccccc1N1CCN(C(=O)C(=O)c2c(C)n(C)c3ccccc23)CC1	none (no result: PKM2 activator)
Oc1ccccc1C1NN=C(c2ccccc2)S1 (stereo unspecified)	ClpP mod 7.08µM
CCOc1cc(S(=O)(=O)NCc2ccco2)c(OCC)cc1-n1cnnn1	none
COc1ccc(S(=O)(=O)N2CCN(c3nc(-c4ccccc4)nc4ccccc34)CC2)cc1	ClpP mod inconclusive (no result: a7 integrin act, PKM2 activator, USP2a inh, IL2 activator)
Oc1ccccc1C1C=C(c2ccc3c(c2)OCO3)NC(c2ccc(Br)cc2)N1 (stereo unspecified)	none (no result: a7 integrin act, PKM2 activator, USP2a inh, IL2 activator)
COc1ccc(-n2c(=O)/c(=C\c3cccs3)s/c2=C(/C#N)C(=O)N2CCN(C)CC2)cc1	ClpP mod 32µM
COc1ccc(CCNC(=O)c2cc(-c3ccc(C)c(C)c3O)n[nH]2)cc1OC	none
Nn1c(C2CCC2)nc2ccccc2c1=O	a7 integrin act inconclusive (no result: ClpP mod)
Cc1nc2c(C(=O)NCCc3ccc(Cl)cc3)cnn2c(C)c1Cc1c(F)cccc1Cl	none (no result: a7 integrin act, PKM2 activator, USP2a inh, IL2 activator)
CCOc1cc(C(=S)N2CCOCC2)ccc1OC(=O)/C=C/c1ccc(OC)c(OC)c1	ClpP mod 25µM
CC(=O)Nc1ccc(Nc2nc(C)nc3c2oc2ccccc23)cc1	none
N#C/C(C(=O)N1CCOCC1)=c1/s/c(=C\c2ccccn2)c(=O)n1-c1ccccc1	none (no result: ClpP mod)
Cc1cccc(NC(=O)CN(CC2CCCO2)C(=O)c2ccc(S(C)(=O)=O)cc2)c1C (stereo unspecified)	ClpP mod 25µM (no result: PKM2 activator)
CC(C)n1cc(-c2ccc(Cl)cc2)cc(C#N)c1=O	ClpP mod 32µM, Pin1 inh inconclusive
O=C(Cn1c(-c2cccs2)cc2cc(F)ccc21)N1CCN(c2ccccc2)CC1	ClpP mod 16µM (no result: a7 integrin act, PKM2 activator, USP2a inh, IL2 activator)
CCCOc1ccc(-c2nc(OC)c3ccccc3n2)cc1	ClpP mod 31.6µM
CCOc1cc(S(=O)(=O)NCC2OCCc3ccccc32)c(OCC)cc1-n1cnnn1 (stereo unspecified)	ClpP mod 13µM
CCOC(=O)N1CCN(CC(O)COCc2ccc(Cl)cc2)CC1 (stereo unspecified)	ClpP mod 14µM
O=C1c2ccccc2C(=O)N1c1ccccn1	none (no result: a7 integrin act, PKM2 activator, USP2a inh, IL2 activator)
NC(=O)C1CCN(C(=O)Cn2c(-c3cccs3)cc3ccccc32)CC1	ClpP mod 32µM (no result: a7 integrin act, PKM2 activator, USP2a inh, IL2 activator)
O=C(O)COc1cccc2nsnc12	none
CC(C)COc1ccc(-c2nnc(-c3ccco3)o2)cc1	ClpP mod 16µM
CSc1nc2nccc(-c3ccc4c(c3)OCO4)n2n1	none (no result: ClpP mod)
Cc1ccc2c(c1)c1cccc3c1n2CCN3CCC(N)=O	ClpP mod 14µM
Cc1noc(C)c1-c1ccc2ncnc(NCC3CCN(C)CC3)c2c1	none (no result: ClpP mod, a7 integrin act, PKM2 activator, USP2a inh, IL2 activator)
CCOC(=O)CCc1c(C)nc2cc(-c3ccc(F)cc3)[nH]n2c1=O	ClpP mod 25µM
N=C1C(c2nc3ccccc3c(=O)[nH]2)=C(O)CN1CCc1ccccc1	USP2a inh 0.79µM
CSc1nnc(-c2sc(-c3ccccc3)nc2C)n1C	ClpP mod 25µM
Cc1nc(-c2ccccc2)sc1-c1n[nH]c(=S)n1C	none
C=CCn1cc(-c2ccccc2)cc(C#N)c1=O	ClpP mod inconclusive
C=CCn1c(=NC(=O)c2ccco2)sc2cc(C(=O)OC)ccc21	ClpP mod 22µM
